# Experimental data taken from PubChem BioAssay (NCI).
# Compounds without any hit were thinned out: in the full panel of roughly 79,000, 15% have a hit. Unmarked numbers belong to inactive results. Calls of active or inactive are those of the source. No stated cut-off is given here; in the data, active means growth inhibition above about 70%; inactive means the rest.
# Key:
# [1] = NCI Yeast Anticancer Drug Screen. Data for the rad50 strain (AID 155);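 further: 0% = growth of vehicle-only cultures of the same strain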; conditions: S. cerevisiae rad50 strain growth inhibition, active compounds read high
# Outline: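 Compounds were tested on a yeast strain with an engineered DNA damage repair alteration; the reported value is growth inhibition normalised to vehicle treatment.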
# [2] = NCI Yeast Anticancer Drug Screen. Data for the mec2-1 strain (AID 157); conditions: S. cerevisiae mec2-1 strain, active compounds read high
# Outline: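 Each compound was tested on mec2-1 yeast, a strain altered in DNA damage repair or cell cycle control. Growth inhibition is reported relative to vehicle.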
# [3] = NCI Yeast Anticancer Drug Screen. Data for the sgs1 mgt1 strain (AID 161);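 further: 0% = growth of cultures given vehicle only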; conditions: S. cerevisiae sgs1 mgt1 strain, active compounds read high
# Outline: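 Genetically altered yeast, compound exposure, growth inhibition relative to vehicle.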
# [4] = NCI Yeast Anticancer Drug Screen. Data for the cln2 rad14 strain (AID 165);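 further: 0% = growth equal to vehicle treated cultures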; conditions: S. cerevisiae cln2 rad14 strain, active compounds read high
# Outline: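 Test compounds were added to cln2 rad14 yeast cultures; inhibition of growth was then determined by comparison with vehicle treatment.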
# [5] = NCI Yeast Anticancer Drug Screen. Data for the bub3 strain (AID 167); conditions: S. cerevisiae bub3 mutant strain, active compounds read high
# Outline: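 Growth of a checkpoint-deficient yeast mutant is measured after compound exposure. Values represent inhibition relative to vehicle.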
# [6] = NCI Yeast Anticancer Drug Screen. Data for the mlh1 rad18 strain (AID 175); conditions: S. cerevisiae mlh1 rad18 strain growth inhibition, active compounds read high
# Outline: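 Inhibition values reflect reduced growth of mutant yeast versus vehicle-treated controls following compound exposure; the mutations affect DNA damage repair.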
# [7] = at 5.0 µM (retest, dose inferred, filed as 0.5)
# [8] = at 50.0 µM (retest, dose inferred, filed as 5.0)
Compound,"growth inhibition [1, 7]","growth inhibition [1, 8]",growth inhibition ([1]; at 50.0 µM),"growth inhibition [2, 7]","growth inhibition [2, 8]",growth inhibition ([2]; at 50.0 µM),"growth inhibition [3, 7]","growth inhibition [3, 8]",growth inhibition ([3]; at 50.0 µM),"growth inhibition [4, 7] [%]","growth inhibition [4, 8]",growth inhibition ([4]; at 50.0 µM),"growth inhibition [5, 7]","growth inhibition [5, 8]",growth inhibition ([5]; at 50.0 µM),"growth inhibition [6, 7]","growth inhibition [6, 8]",growth inhibition ([6]; at 50.0 µM)
COc1ccc(/C=C/C(=N/NC(=O)c2ccccc2)C(C)CN(C)C)cc1 (centres undefined),-3%,4%,6.15%,1%,4%,16.3%,3%,2%,6.9%,1,-2%,49.2%,-5%,-7%,-8.2%,-1%,-64%,7.45%
Clc1ccc(CN2COc3c(cc(Cl)c4cccnc34)C2)cc1,4%,71% (active),7.5%,1%,56%,63.3%,1%,99% (active),16.5%,1,99% (active),98.8% (active),-6%,55%,99.2% (active),-7%,99% (active),24.1%
COc1ccc2c(c1)C(=O)C[C@@H]1[C@](C)(C#N)CCC[C@]21C,3%,31%,47.1%,3%,2%,-4.95%,3%,19%,33.4%,5,10%,-2.7%,5%,34%,69.8%,7%,13%,47.7%
CCCCCCCCC[n+]1cccc(C(=O)c2ccccc2)c1,-1%,53%,51.6%,4%,56%,24.8%,-165%,77% (active),72.7% (active),-4,42%,3.95%,0%,70% (active),82.5% (active),36%,78% (active),72.7% (active)
CC(=O)OC1COC(N2C(=O)C(=O)c3cc(Br)ccc32)C(OC(C)=O)C1OC(C)=O (centres undefined),-11%,20%,50.7%,1%,7%,-12.3%,-16%,0%,2.9%,-37,-4%,19.1%,-13%,23%,25.4%,-2%,14%,12.9%
OCCCNc1nc2c(Cl)cc(Cl)cc2c2ccccc12,16%,49%,50%,6%,28%,15.4%,8%,30%,72.7% (active),-6,-16%,19.4%,-6%,-5%,76.2% (active),4%,30%,92.8% (active)
O=C(OCc1ccccc1)c1ccccc1Cl,3%,21%,50.4%,-3%,0%,14.1%,2%,14%,40.2%,4,-11%,-18.6%,10%,19%,30.9%,3%,14%,82.8% (active)
O=C(Nc1ccccc1)OCCCCl,-7%,-4%,9.1%,-7%,1%,-13.3%,-16%,25%,30.6%,25,-7%,64.3%,-19%,-19%,7.3%,-23%,-8%,12.4%
O=C(CBr)C1(Br)CCN(Cc2ccccc2)CC1,19%,99% (active),99.3% (active),17%,99% (active),99.8% (active),22%,99% (active),99.6% (active),8,99% (active),97.6% (active),6%,99% (active),99.5% (active),30%,99% (active),99.6% (active)
CC(=O)Oc1cccc2c(C(=O)CCl)ccnc12,87% (active),99% (active),99.1% (active),86% (active),99% (active),95% (active),96% (active),99% (active),99.2% (active),15,99% (active),92% (active),90% (active),18%,95.3% (active),73% (active),99% (active),98.8% (active)
CN(C(=O)c1ccc(Cl)cc1)C(=S)N1CCN(c2ccccc2)CC1,-11%,72% (active),80.3% (active),-5%,80% (active),74.1% (active),-16%,82% (active),79% (active),3,41%,61.2%,1%,88% (active),63.5%,-10%,89% (active),72.5% (active)
CC(=O)Oc1c2c(c(OC(C)=O)c3c1n(C(C)=O)c1ccccc1n3C(C)=O)n(C(C)=O)c1ccccc1n2C(C)=O,50%,50%,78.2% (active),42%,42%,74.8% (active),34%,34%,79.7% (active),26,26%,62.5%,44%,44%,69.8%,51%,51%,69.7%
c1ccc2c(c1)CCN2CCc1c[nH]c2ccccc12,0%,12%,89.6% (active),-5%,-12%,91.8% (active),-10%,3%,89.8% (active),23,31%,89.8% (active),-26%,43%,89.3% (active),-14%,21%,88.5% (active)
N#CCc1ccc2c(c1)Sc1ccccc1O2,-159%,-54%,90.5% (active),-49%,-26%,31.8%,-58%,-13%,53%,-57,-35%,-5.85%,-62%,-33%,50.2%,-122%,-45%,73.8% (active)
OC1(c2ccccc2)c2ccccc2C(O)(c2ccccc2)c2cc3c(cc21)CCCC3 (centres undefined),81% (active),96% (active),96.8% (active),28%,98% (active),97.5% (active),17%,98% (active),97.7% (active),-3,97% (active),97.7% (active),17%,98% (active),96% (active),51%,96% (active),96.8% (active)
CC12C=C3CC(OC(=O)c4ccccc4)CCC3(O1)c1ccccc12 (centres undefined),2%,69%,84.8% (active),-1%,77% (active),91.5% (active),1%,80% (active),90.1% (active),3,2%,10.1%,4%,76% (active),79.3% (active),1%,76% (active),76% (active)
ON=C1Cc2ccccc2-c2ccccc2C1,2%,1%,-23%,2%,5%,-11.1%,8%,4%,-3.3%,1,7%,39.2%,-5%,1%,6.1%,-3%,-2%,17.1%
NC(Cc1ccnnc1)C(=O)O (centres undefined),-10%,-5%,-8.6%,10%,-7%,-36.4%,-7%,-10%,-36.2%,-7,-11%,29.1%,-13%,-9%,-22.9%,-16%,-17%,-14.9%
